Measured values reported in PubChem BioAssay AID623994 (NMMLSC, 2012).
Potency and affinity values are given separately.

Biological target: Multidrug resistance protein CDR2 (Candida albicans (strain SC5314 / ATCC MYA-2876)) (UniProt P78595)
Assay: CaCDR2 efflux pump inhibitors in yeast, dose response, S. cerevisiae AD1-8u, singleplex, Cherry Pick2 set (AID 623994)
Conditions: S. cerevisiae AD1-8u expressing CaCDR2, Nile Red efflux; series mostly up to 100 µM; Nile Red retention, efflux inhibition: at the top concentration;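 active means compounds whose fitted concentration for half the maximal dye retention is below 100 µM; inactive means the rest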

Multidrug resistance protein CDR2 (Candida albicans (strain SC5314 / ATCC MYA-2876)), sequence (P78595 whole entry, looked up): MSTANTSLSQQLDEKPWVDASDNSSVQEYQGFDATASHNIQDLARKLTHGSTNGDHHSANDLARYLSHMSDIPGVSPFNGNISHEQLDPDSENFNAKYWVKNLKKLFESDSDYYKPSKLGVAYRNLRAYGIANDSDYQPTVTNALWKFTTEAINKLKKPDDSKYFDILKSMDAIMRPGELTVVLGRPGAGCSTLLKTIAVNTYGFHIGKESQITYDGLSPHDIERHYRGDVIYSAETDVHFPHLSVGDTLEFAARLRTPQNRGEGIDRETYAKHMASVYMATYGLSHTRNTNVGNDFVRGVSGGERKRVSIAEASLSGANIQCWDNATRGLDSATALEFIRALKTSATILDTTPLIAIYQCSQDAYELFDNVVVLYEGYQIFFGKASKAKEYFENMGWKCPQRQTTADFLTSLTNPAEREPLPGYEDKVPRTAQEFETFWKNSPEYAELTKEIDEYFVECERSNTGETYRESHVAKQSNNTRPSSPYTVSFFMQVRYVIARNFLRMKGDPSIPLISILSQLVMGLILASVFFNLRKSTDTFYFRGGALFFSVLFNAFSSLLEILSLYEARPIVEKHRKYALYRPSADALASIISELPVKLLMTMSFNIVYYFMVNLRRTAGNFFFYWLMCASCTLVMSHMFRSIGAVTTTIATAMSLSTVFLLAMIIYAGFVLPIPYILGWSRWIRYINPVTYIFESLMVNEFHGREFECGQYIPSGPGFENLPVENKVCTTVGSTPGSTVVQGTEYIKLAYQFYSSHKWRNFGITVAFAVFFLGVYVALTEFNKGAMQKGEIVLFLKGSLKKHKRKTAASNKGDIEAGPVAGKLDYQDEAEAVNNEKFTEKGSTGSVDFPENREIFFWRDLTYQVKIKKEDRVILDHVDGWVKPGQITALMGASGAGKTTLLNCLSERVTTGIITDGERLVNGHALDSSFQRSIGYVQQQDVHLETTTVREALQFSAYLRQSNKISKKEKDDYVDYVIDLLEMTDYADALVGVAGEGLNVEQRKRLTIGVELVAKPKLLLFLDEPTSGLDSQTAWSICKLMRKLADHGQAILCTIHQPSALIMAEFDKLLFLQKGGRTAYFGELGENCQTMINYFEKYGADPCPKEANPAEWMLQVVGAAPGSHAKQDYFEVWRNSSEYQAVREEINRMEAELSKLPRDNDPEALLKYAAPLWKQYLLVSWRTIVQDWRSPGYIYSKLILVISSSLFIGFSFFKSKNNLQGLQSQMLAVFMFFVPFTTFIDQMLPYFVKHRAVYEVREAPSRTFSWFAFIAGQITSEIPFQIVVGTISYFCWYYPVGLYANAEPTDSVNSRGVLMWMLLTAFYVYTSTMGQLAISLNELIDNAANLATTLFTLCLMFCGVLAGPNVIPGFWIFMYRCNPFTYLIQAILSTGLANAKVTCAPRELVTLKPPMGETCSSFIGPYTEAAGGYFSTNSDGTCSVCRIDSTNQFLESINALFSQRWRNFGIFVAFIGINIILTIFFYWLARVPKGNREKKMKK

Nile Red retention, efflux inhibition, inactive:
C[C@@]12C(=O)Nc3cc(F)c(F)cc3C(=O)N1[C@H]1c3cc(Cl)ccc3OC[C@@H]1[C@@H]2c1ccccc1 8.62%
NS(=O)(=O)c1ccc(N2N=C(c3ccc(Br)cc3)CC2c2ccc(F)cc2)cc1 (centres undefined) -3.65%
NS(=O)(=O)c1ccc(N2N=C(c3ccccc3)CC2c2ccc(F)cc2)cc1 (centres undefined) -1.19%
OCCN1CCN(CC/C=C2/c3ccccc3Sc3ccc(C(F)(F)F)cc32)CC1 27.4%
COc1ccc(S(=O)(=O)N(C)C[C@H]2Oc3c(NC(=O)NC4CCCCC4)cccc3C(=O)N([C@H](C)CO)C[C@@H]2C)cc1 6.17%
O=C(/C=C/c1cccs1)N1CCC2(CC1)Oc1ccc(F)cc1C(=O)C21CC(c2ccccc2)=NO1 (centres undefined) 0.2%
O=C(C[n+]1cc(-c2ccccc2)n2c1CCC2)N1c2ccccc2Sc2ccccc21 -1.94%
COc1ccc(-c2c[n+](CC(=O)N3c4ccccc4Sc4ccccc43)c3n2CCC3)cc1 -5.85%
COc1cccc(-c2sc3ccc(OC)cc3c2-c2ccc(OCCN3CCOCC3)cc2)c1 2.95%
Cc1cccc(C2CC(c3ccccc3)=NN2c2ccc(S(N)(=O)=O)cc2)c1 (centres undefined) -7.15%
C[C@H](CO)N1C[C@H](C)[C@@H](CN(C)S(=O)(=O)c2ccccc2)Oc2c(NC(=O)Nc3ccccc3)cccc2C1=O -1.33%
COc1ccc(C(=O)OCCc2ccc(O)cc2)cc1 -3.92%
Cc1ccc(C2CC(c3ccccc3)=NN2c2ccc(S(N)(=O)=O)cc2)cc1 (centres undefined) -8.26%
O=C(Nc1ccccc1)C1=C[C@@H](c2ccc(Br)cc2)C[C@@H](OCCCCO)O1 10.3%
COc1ccc([C@H]2CC(=O)C=C(c3ccnc4ccc(Cl)cc34)C2)cc1 0.18%
CCCCN1Cc2cc(C(=O)c3cc(OC)ccc3O)cnc2NC1=O 12.2%
O=C(C1CCCN(c2ncnc3c2nc2n3CCCCC2)C1)N1CCN(c2cccc(Cl)c2)CC1 (centres undefined) -2.18%
CCOc1cccc2sc(NC(=O)c3ccc(Br)s3)nc12 -2.33%
COc1ccc(CCOC(=O)c2ccc(N)c([N+](=O)[O-])c2)cc1 212%
CC(C)C(=O)N1CCN(c2ccccc2NC(=O)c2ccc3c(c2)OCCO3)CC1 -3.89%
CCCCCc1cc(=O)oc2c(C(CCN3CCCC(C)C3)c3ccc(N(C)C)cc3)c(OC)cc(OC)c12 (centres undefined) 369%
O=C(C1CCCN(c2ncnc3c2nc2n3CCCCC2)C1)N1CCN(c2ccccc2)CC1 (centres undefined) -1.78%
CCc1ccc(C2=NN(c3ccc(S(N)(=O)=O)cc3)C(c3ccc(F)cc3)C2)cc1 (centres undefined) -3.46%
CCO[C@@H]1OC(C(=O)Nc2ccccc2)=C[C@H](c2ccc(Br)cc2)[C@H]1CCCO -0.14%
COc1ccccc1C(=O)OCCc1ccccc1 -1.49%
O=C1C(Cc2ccccc2)Nc2ncnc(N3CCN(c4ccccc4)CC3)c2N1Cc1ccccc1 (centres undefined) -2.8%
COc1cc(OC)c2ccc(=O)oc2c1C(CCN1CCCC1)c1ccc(N(C)C)cc1 (centres undefined) -2.33%
CCC(=O)N1CCN(c2ccc(Cl)cc2NC(=O)c2ccc3c(c2)OCCO3)CC1 -3.15%
COc1ccc(C(=O)NC2CC(C)(C)Cc3c2cnn3-c2ccccc2)c(OC)c1 (centres undefined) -2.1%
